# Results from PubChem BioAssay AID1159580 (chemical genetic matrix, 2015).
# About 2,000 (36%) of roughly 5,500 compounds were called active. Inconclusive results (about 18%) are left out. The list shows a part of the results. Values without a mark were called inactive. Cut-off read from the data, not from the text of the source: active = normalized growth mostly below about 0.91 (no sharp cut-off); inconclusive = no clear call, values can overlap the other calls; inactive = mostly above about 0.92.
# Assay: chemical genetic growth profiling, strain panel (AID 1159580);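 note: tested at 20 µM; growth read once vehicle control cultures reached saturation at 30 °C; 1 = growth at the plate median or of vehicle wells; lower values mean less growth of the strain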
# Settings: growth OD
structure (smiles),measurement,setting,value
C[C@@H]1CC[C@H]2[C@@H](C)C(=O)O[C@@H]3O[C@@]4(C)CC[C@@H]1[C@]32OO4,normalized growth,"S. cerevisiae deletion strains, locus YKL009W, strain mrt4, stronger effect = lower value",0.986
same,normalized growth,"S. cerevisiae deletion strains, locus YKL068W, stronger effect = lower value",0.914 (active)
same,normalized growth,"S. cerevisiae deletion strains, locus YKL085W, strain MDH1 (second series), stronger effect = lower value",0.906 (active)
same,normalized growth,"S. cerevisiae deletion strains, locus YKL085W, strain MDH1, stronger effect = lower value",0.906 (active)
same,normalized growth,"S. cerevisiae deletion strains, locus YKL160W, strain elf1, stronger effect = lower value",0.874 (active)
same,normalized growth,"S. cerevisiae deletion strains, locus YKL190W, strain CNB1, stronger effect = lower value",0.856 (active)
same,normalized growth,"S. cerevisiae deletion strains, locus YKR001C, strain vps1, stronger effect = lower value",0.692 (active)
same,normalized growth,"S. cerevisiae deletion strains, locus YKR026C, strain gcn3, stronger effect = lower value",0.953
same,normalized growth,"S. cerevisiae deletion strains, locus YKR091W, strain srl3, stronger effect = lower value",0.949
same,normalized growth,"S. cerevisiae deletion strains, locus YLL001W, strain dnm1, stronger effect = lower value",0.824 (active)
same,normalized growth,"S. cerevisiae deletion strains, locus YLL026W, stronger effect = lower value",0.876 (active)
same,normalized growth,"S. cerevisiae deletion strains, locus YLL041C, strain sdh2, stronger effect = lower value",0.946
same,normalized growth,"S. cerevisiae deletion strains, locus YLR027C, strain aat2, stronger effect = lower value",0.865 (active)
same,normalized growth,"S. cerevisiae deletion strains, locus YLR039C, strain RIC1, stronger effect = lower value",0.353 (active)
same,normalized growth,"S. cerevisiae deletion strains, locus YLR058C, strain SHM2, stronger effect = lower value",0.852 (active)
same,normalized growth,"S. cerevisiae deletion strains, locus YLR102C, strain apc9, stronger effect = lower value",0.94
same,normalized growth,"S. cerevisiae deletion strains, locus YLR113W, strain HOG1, stronger effect = lower value",0.698 (active)
same,normalized growth,"S. cerevisiae deletion strains, locus YLR221C, strain rsa3, stronger effect = lower value",0.812 (active)
same,normalized growth,"S. cerevisiae deletion strains, locus YLR258W, strain gsy2, stronger effect = lower value",0.918
same,normalized growth,"S. cerevisiae deletion strains, locus YLR262C, strain YPT6 (second series), stronger effect = lower value",0.375 (active)
same,normalized growth,"S. cerevisiae deletion strains, locus YLR262C, strain YPT6, stronger effect = lower value",0.364 (active)
same,normalized growth,"S. cerevisiae deletion strains, locus YLR268W, strain sec22, stronger effect = lower value",0.822 (active)
same,normalized growth,"S. cerevisiae deletion strains, locus YLR320W, strain mms22, stronger effect = lower value",0.674 (active)
same,normalized growth,"S. cerevisiae deletion strains, locus YLR330W, strain CHS5, stronger effect = lower value",0.879 (active)
same,normalized growth,"S. cerevisiae deletion strains, locus YLR342W, strain FKS1 (second series), stronger effect = lower value",0.82
same,normalized growth,"S. cerevisiae deletion strains, locus YLR342W, strain FKS1, stronger effect = lower value",0.885 (active)
same,normalized growth,"S. cerevisiae deletion strains, locus YLR357W, strain rsc2, stronger effect = lower value",1.02
same,normalized growth,"S. cerevisiae deletion strains, locus YLR370C, strain arc18, stronger effect = lower value",0.897 (active)
same,normalized growth,"S. cerevisiae deletion strains, locus YLR371W, strain rom2, stronger effect = lower value",0.929
same,normalized growth,"S. cerevisiae deletion strains, locus YLR384C, strain iki3, stronger effect = lower value",0.949
same,normalized growth,"S. cerevisiae deletion strains, locus YLR418C, strain cdc73, stronger effect = lower value",0.614 (active)
same,normalized growth,"S. cerevisiae deletion strains, locus YML016C, strain PPZ1, stronger effect = lower value",0.915 (active)
same,normalized growth,"S. cerevisiae deletion strains, locus YML032C, strain rad52, stronger effect = lower value",0.798 (active)
same,normalized growth,"S. cerevisiae deletion strains, locus YML120C, strain ndi1, stronger effect = lower value",0.839 (active)
same,normalized growth,"S. cerevisiae deletion strains, locus YML124C, strain tub3, stronger effect = lower value",0.936
same,normalized growth,"S. cerevisiae deletion strains, locus YMR058W, strain fet3, stronger effect = lower value",0.742 (active)
same,normalized growth,"S. cerevisiae deletion strains, locus YMR078C, strain ctf18, stronger effect = lower value",0.882 (active)
same,normalized growth,"S. cerevisiae deletion strains, locus YMR125W, strain sto1, stronger effect = lower value",0.925
same,normalized growth,"S. cerevisiae deletion strains, locus YMR129W, stronger effect = lower value",0.899 (active)
same,normalized growth,"S. cerevisiae deletion strains, locus YMR205C, strain PFK2, stronger effect = lower value",0.779 (active)
same,normalized growth,"S. cerevisiae deletion strains, locus YMR223W, strain ubp8, stronger effect = lower value",0.878 (active)
same,normalized growth,"S. cerevisiae deletion strains, locus YMR231W, strain pep5, stronger effect = lower value",0.928 (active)
same,normalized growth,"S. cerevisiae deletion strains, locus YMR263W, strain SAP30, stronger effect = lower value",0.81 (active)
same,normalized growth,"S. cerevisiae deletion strains, locus YMR307W, strain GAS1, stronger effect = lower value",0.651
same,normalized growth,"S. cerevisiae deletion strains, locus YNL067W, strain RPL9B, stronger effect = lower value",0.86 (active)
same,normalized growth,"S. cerevisiae deletion strains, locus YNL071W, strain lat1, stronger effect = lower value",0.705 (active)
same,normalized growth,"S. cerevisiae deletion strains, locus YNL128W, strain TEP1, stronger effect = lower value",0.757 (active)
same,normalized growth,"S. cerevisiae deletion strains, locus YNL153C, strain GIM3, stronger effect = lower value",0.811 (active)
same,normalized growth,"S. cerevisiae deletion strains, locus YNL183C, strain NPR1, stronger effect = lower value",0.748 (active)
same,normalized growth,"S. cerevisiae deletion strains, locus YNL209W, strain ssb2, stronger effect = lower value",0.867 (active)
same,normalized growth,"S. cerevisiae deletion strains, locus YNL233W, strain BNI4, stronger effect = lower value",0.81 (active)
same,normalized growth,"S. cerevisiae deletion strains, locus YNL248C, strain rpa49, stronger effect = lower value",0.902
same,normalized growth,"S. cerevisiae deletion strains, locus YNL250W, strain rad50, stronger effect = lower value",0.87 (active)
same,normalized growth,"S. cerevisiae deletion strains, locus YNL271C, strain bni1, stronger effect = lower value",0.883 (active)
same,normalized growth,"S. cerevisiae deletion strains, locus YNL298W, strain CLA4, stronger effect = lower value",0.861 (active)
same,normalized growth,"S. cerevisiae deletion strains, locus YNL307C, strain MCK1, stronger effect = lower value",0.754 (active)
same,normalized growth,"S. cerevisiae deletion strains, locus YNL322C, strain KRE1 (second series), stronger effect = lower value",0.904 (active)
same,normalized growth,"S. cerevisiae deletion strains, locus YNL322C, strain KRE1, stronger effect = lower value",0.857 (active)
same,normalized growth,"S. cerevisiae deletion strains, locus YNR049C, strain mso1, stronger effect = lower value",0.94
same,normalized growth,"S. cerevisiae deletion strains, locus YNR052C, strain pop2, stronger effect = lower value",0.842 (active)
same,normalized growth,"S. cerevisiae deletion strains, locus YOL006C, strain TOP1, stronger effect = lower value",0.605
same,normalized growth,"S. cerevisiae deletion strains, locus YOL012C, strain htz1",0.461
same,normalized growth,"S. cerevisiae deletion strains, locus YOL147C, strain pex11, stronger effect = lower value",0.869 (active)
same,normalized growth,"S. cerevisiae deletion strains, locus YOR001W, strain rrp6, stronger effect = lower value",0.855 (active)
same,normalized growth,"S. cerevisiae deletion strains, locus YOR061W, strain CKA2, stronger effect = lower value",0.92
same,normalized growth,"S. cerevisiae deletion strains, locus YOR069W, strain VPS5, stronger effect = lower value",0.911 (active)
same,normalized growth,"S. cerevisiae deletion strains, locus YOR070C, strain gyp1, stronger effect = lower value",0.814 (active)
same,normalized growth,"S. cerevisiae deletion strains, locus YOR080W, strain dia2, stronger effect = lower value",0.926
same,normalized growth,"S. cerevisiae deletion strains, locus YOR083W, strain WHI5, stronger effect = lower value",0.822 (active)
same,normalized growth,"S. cerevisiae deletion strains, locus YOR106W, strain vam3, stronger effect = lower value",0.784 (active)
same,normalized growth,"S. cerevisiae deletion strains, locus YOR136W, strain idh2, stronger effect = lower value",0.93
same,normalized growth,"S. cerevisiae deletion strains, locus YOR144C, strain elg1, stronger effect = lower value",0.927 (active)
same,normalized growth,"S. cerevisiae deletion strains, locus YOR184W, strain ser1, stronger effect = lower value",0.705 (active)
same,normalized growth,"S. cerevisiae deletion strains, locus YOR231W, strain MKK1, stronger effect = lower value",0.745 (active)
same,normalized growth,"S. cerevisiae deletion strains, locus YOR265W, strain rbl2, stronger effect = lower value",0.913 (active)
same,normalized growth,"S. cerevisiae deletion strains, locus YOR270C, strain vph1, stronger effect = lower value",0.633 (active)
same,normalized growth,"S. cerevisiae deletion strains, locus YOR290C, strain snf2, stronger effect = lower value",0.847 (active)
same,normalized growth,"S. cerevisiae deletion strains, locus YOR316C, strain cot1, stronger effect = lower value",0.94
same,normalized growth,"S. cerevisiae deletion strains, locus YPL051W, strain arl3, stronger effect = lower value",0.818 (active)
same,normalized growth,"S. cerevisiae deletion strains, locus YPL078C, strain atp4, stronger effect = lower value",0.796 (active)
same,normalized growth,"S. cerevisiae deletion strains, locus YPL106C, strain sse1, stronger effect = lower value",0.894
same,normalized growth,"S. cerevisiae deletion strains, locus YPL240C, strain hsp82, stronger effect = lower value",0.949
same,normalized growth,"S. cerevisiae deletion strains, locus YPL241C, strain CIN2, stronger effect = lower value",0.924 (active)
same,normalized growth,"S. cerevisiae deletion strains, locus YPL256C, strain CLN2, stronger effect = lower value",0.704 (active)
same,normalized growth,"S. cerevisiae deletion strains, locus YPR119W, strain clb2, stronger effect = lower value",0.927 (active)
same,normalized growth,"S. cerevisiae deletion strains, locus YPR141C, strain kar3, stronger effect = lower value",0.907 (active)
same,normalized growth,"S. cerevisiae deletion strains, locus YPR163C, strain tif3, stronger effect = lower value",0.958
same,normalized growth,"S. cerevisiae deletion strains, locus YPR167C, strain met16, stronger effect = lower value",0.909 (active)
same,normalized growth,"S. cerevisiae deletion strains, strain wtn01, stronger effect = lower value",0.818 (active)
same,normalized growth,"S. cerevisiae strains, strain wild type, stronger effect = lower value",0.852 (active)
